{"source": "the supplement of paper PMC10037445", "key": {"[1]": {"test_system": "RAW-Dual", "experiment": "IRF Lucia reporter activity, fold change vs agonist alone; higher = enhanced IRF activity", "conditions": "agonist: MPLA (TLR4) […]", "in_short": "(§1)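 After 50 nL of library stock was delivered by pin tool to RAW-Dual macrophages (50,000 cells/well, DMEM, 384-well plates), a PRR agonist was added 1 h later and the plates were kept at 37 °C, 5% CO2. Twenty hours later, IRF was read from supernatant by QuantiLuc luminescence and NF-κB by QuantiBlue absorbance at 620 nm. Reporter activity is stated as fold change over agonist-alone wells. Wells with IncuCyte confluency under 70% of agonist controls in both mask sets were counted as cytotoxic.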"}, "[2]": {"test_system": "RAW-Dual", "experiment": "IRF Lucia reporter activity, fold change vs agonist alone; cytotoxicity flag (confluency mask): not cytotoxic; higher = enhanced IRF activity", "in_short": "as §1"}, "[3]": {"test_system": "RAW-Dual", "experiment": "IRF Lucia reporter activity, fold change vs agonist alone; cytotoxicity flag (confluency mask): cytotoxic (confluency <70% of control); higher = enhanced IRF activity", "in_short": "as §1"}, "[4]": {"conditions": "library stock concentration (final ~1000-fold dilution): 10 mM, cytotoxicity flag (confluency mask): not cytotoxic"}, "[5]": {"conditions": "agonist: 3'3'-cGAMP (STING) 10 ug/mL"}, "[6]": {"conditions": "library stock concentration (final ~1000-fold dilution): 10 mM, cytotoxicity flag (confluency mask): cytotoxic (confluency <70% of control)"}}, "note": "In all, about 2,900 compounds were measured (“IRF Lucia reporter activity, fold change vs agonist alone”: median about 0.9, highest 2% from about 2.8 on). For the sample, the highest values were picked, then their nearest neighbours and some compounds at random.", "data": [{"smiles": "O=C(CCc1ccc(O)cc1)c1c(O)cccc1OC1OC(CO)C(O)C(O)C1O", "note": "(centres undefined)", "values": [{"measurement": "IRF Lucia reporter activity", "setting": "[1]; [4]", "value": 1.01}]}, {"smiles": "O=C(CCc1ccc(O)cc1)c1c(O)cccc1OC1OC(CO)C(O)C(O)C1O", "note": "(centres undefined) (library stock concentration (final ~1000-fold dilution): 10 mM)", "values": [{"measurement": "IRF Lucia reporter activity", "setting": "[2]; [5]", "value": 0.943}, {"measurement": "IRF Lucia reporter activity", "setting": "[2]; agonist: LPS (TLR4) 0.1 ug/mL", "value": 0.918}]}, {"smiles": "CC(c1ccc2nccn2c1)n1nnc2ncc(-c3cnn(C)c3)nc21", "note": "(centres undefined) (library stock concentration (final ~1000-fold dilution): 10 mM)", "values": [{"measurement": "IRF Lucia reporter activity", "setting": "[2]; [5]", "value": 0.953}, {"measurement": "IRF Lucia reporter activity", "setting": "[2]; agonist: LPS (TLR4) 0.1 ug/mL", "value": 1.15}]}, {"smiles": "CN(C)CCSSCCNC(=O)C1CCN(C(=O)CSc2ccc(Cl)cc2)CC1.O=C(O)C(F)(F)F", "values": [{"measurement": "IRF Lucia reporter activity", "setting": "[1]; [4]", "value": 0.751}]}, {"smiles": "CN(C)CCSSCCNC(=O)C1CCN(C(=O)CSc2ccc(Cl)cc2)CC1.O=C(O)C(F)(F)F", "note": "(library stock concentration (final ~1000-fold dilution): 10 mM)", "values": [{"measurement": "IRF Lucia reporter activity", "setting": "[2]; [5]", "value": 0.396}, {"measurement": "IRF Lucia reporter activity", "setting": "[2]; agonist: LPS (TLR4) 0.1 ug/mL", "value": 0.778}]}, {"smiles": "O=C1OC(COc2ccccc2[N+](=O)[O-])CC1Cc1ccccc1", "note": "(centres undefined) (library stock concentration (final ~1000-fold dilution): 10 mM)", "values": [{"measurement": "IRF Lucia reporter activity", "setting": "[2]; [5]", "value": 1.23}, {"measurement": "IRF Lucia reporter activity", "setting": "[2]; agonist: LPS (TLR4) 0.1 ug/mL", "value": 1.23}]}, {"smiles": "O=c1cccccc1O", "note": "(library stock concentration (final ~1000-fold dilution): 10 mM)", "values": [{"measurement": "IRF Lucia reporter activity", "setting": "[2]; [5]", "value": 0.664}, {"measurement": "IRF Lucia reporter activity", "setting": "[2]; agonist: LPS (TLR4) 0.1 ug/mL", "value": 0.952}]}, {"smiles": "O=c1cccccc1O", "values": [{"measurement": "IRF Lucia reporter activity", "setting": "[1]; [4]", "value": 1.24}]}, {"smiles": "NC(=O)c1cc(F)cc2c1C(=O)N(C1CCN(C3CCC(F)(F)CC3)CC1)C2", "note": "(library stock concentration (final ~1000-fold dilution): 10 mM)", "values": [{"measurement": "IRF Lucia reporter activity", "setting": "[2]; [5]", "value": 0.94}, {"measurement": "IRF Lucia reporter activity", "setting": "[2]; agonist: LPS (TLR4) 0.1 ug/mL", "value": 0.923}]}, {"smiles": "O=C(Nc1nc2cccc(-c3ccc(CN4CCS(=O)(=O)CC4)cc3)n2n1)C1CC1", "note": "(library stock concentration (final ~1000-fold dilution): 10 mM)", "values": [{"measurement": "IRF Lucia reporter activity", "setting": "[2]; [5]", "value": 1.1}, {"measurement": "IRF Lucia reporter activity", "setting": "[2]; agonist: LPS (TLR4) 0.1 ug/mL", "value": 3.4}]}, {"smiles": "CC1(C)CN(C(=O)c2ccc(-c3cccc4nc(NC(=O)C5CC5)nn34)cc2)C1", "note": "(library stock concentration (final ~1000-fold dilution): 10 mM)", "values": [{"measurement": "IRF Lucia reporter activity", "setting": "[2]; [5]", "value": 0.308}, {"measurement": "IRF Lucia reporter activity", "setting": "[2]; agonist: LPS (TLR4) 0.1 ug/mL", "value": 0.577}]}, {"smiles": "CC1(C)CN(C(=O)c2ccc(-c3cccc4nc(NC(=O)C5CC5)nn34)cc2)C1", "values": [{"measurement": "IRF Lucia reporter activity", "setting": "[1]; [4]", "value": 0.713}]}, {"smiles": "CNCCC=C1c2ccccc2CCc2ccccc21.Cl", "values": [{"measurement": "IRF Lucia reporter activity", "setting": "[1]; [6]", "value": 1.38}]}, {"smiles": "CNCCC=C1c2ccccc2CCc2ccccc21.Cl", "note": "(library stock concentration (final ~1000-fold dilution): 10 mM)", "values": [{"measurement": "IRF Lucia reporter activity", "setting": "[3]; [5]", "value": 0.464}, {"measurement": "IRF Lucia reporter activity", "setting": "[3]; agonist: LPS (TLR4) 0.1 ug/mL", "value": 1.52}]}, {"smiles": "CN(C)c1ccc(O)c2c1CC1CC3C(N(C)C)C(O)=C(C(N)=O)C(=O)C3(O)C(O)=C1C2=O.Cl", "note": "(centres undefined) (library stock concentration (final ~1000-fold dilution): 2 mM water)", "values": [{"measurement": "IRF Lucia reporter activity", "setting": "[2]; [5]", "value": 1.09}, {"measurement": "IRF Lucia reporter activity", "setting": "[2]; agonist: LPS (TLR4) 0.1 ug/mL", "value": 0.851}]}, {"smiles": "CN(C)c1ccc(O)c2c1CC1CC3C(N(C)C)C(O)=C(C(N)=O)C(=O)C3(O)C(O)=C1C2=O.Cl", "note": "(centres undefined)", "values": [{"measurement": "IRF Lucia reporter activity", "setting": "[1]; library stock concentration (final ~1000-fold dilution): 2 mM water, cytotoxicity flag (confluency mask): not cytotoxic", "value": 1.28}]}, {"smiles": "Cc1sc2c(c1C)C(c1ccc(Cl)cc1)=N[C@@H](CC(=O)NCCCCCCCCNC(=O)COc1cccc3c1C(=O)N(C1CCC(=O)NC1=O)C3=O)c1nnc(C)n1-2", "note": "(some centres undefined) (library stock concentration (final ~1000-fold dilution): 10 mM)", "values": [{"measurement": "IRF Lucia reporter activity", "setting": "[3]; [5]", "value": 0.189}, {"measurement": "IRF Lucia reporter activity", "setting": "[3]; agonist: LPS (TLR4) 0.1 ug/mL", "value": 0.244}]}, {"smiles": "CC(C)(O)c1ccccc1CCC(SCC1(CC(=O)O)CC1)c1cccc(/C=C/c2ccc3ccc(Cl)cc3n2)c1", "note": "(centres undefined)", "values": [{"measurement": "IRF Lucia reporter activity", "setting": "[1]; [6]", "value": 0.73}]}, {"smiles": "CC(C)(O)c1ccccc1CCC(SCC1(CC(=O)O)CC1)c1cccc(/C=C/c2ccc3ccc(Cl)cc3n2)c1", "note": "(centres undefined) (library stock concentration (final ~1000-fold dilution): 10 mM)", "values": [{"measurement": "IRF Lucia reporter activity", "setting": "[3]; [5]", "value": 0.492}, {"measurement": "IRF Lucia reporter activity", "setting": "[3]; agonist: LPS (TLR4) 0.1 ug/mL", "value": 1.52}]}, {"smiles": "CCOC(=O)CCNc1cc(N2CCc3ccccc3CC2)nc(-c2ccccn2)n1.Cl", "note": "(library stock concentration (final ~1000-fold dilution): 10 mM)", "values": [{"measurement": "IRF Lucia reporter activity", "setting": "[2]; [5]", "value": 1.03}, {"measurement": "IRF Lucia reporter activity", "setting": "[2]; agonist: LPS (TLR4) 0.1 ug/mL", "value": 1.04}]}, {"smiles": "CCOC(=O)CCNc1cc(N2CCc3ccccc3CC2)nc(-c2ccccn2)n1.Cl", "values": [{"measurement": "IRF Lucia reporter activity", "setting": "[1]; [4]", "value": 1}]}, {"smiles": "Cc1cccc(/C=N/Nc2cc(N3CCOCC3)nc(OCCc3ccccn3)n2)c1", "values": [{"measurement": "IRF Lucia reporter activity", "setting": "[1]; [4]", "value": 3.08}]}, {"smiles": "Cc1cccc(/C=N/Nc2cc(N3CCOCC3)nc(OCCc3ccccn3)n2)c1", "note": "(library stock concentration (final ~1000-fold dilution): 10 mM)", "values": [{"measurement": "IRF Lucia reporter activity", "setting": "[2]; [5]", "value": 0.326}, {"measurement": "IRF Lucia reporter activity", "setting": "[2]; agonist: LPS (TLR4) 0.1 ug/mL", "value": 2.84}]}, {"smiles": "CCC(NC(=O)C(C)NC)C(=O)N1CC(O)CC1Cc1c(-c2[nH]c3cc(F)ccc3c2CC2CC(O)CN2C(=O)C(CC)NC(=O)C(C)NC)[nH]c2cc(F)ccc12", "note": "(centres undefined) (library stock concentration (final ~1000-fold dilution): 10 mM)", "values": [{"measurement": "IRF Lucia reporter activity", "setting": "[2]; [5]", "value": 0.626}, {"measurement": "IRF Lucia reporter activity", "setting": "[2]; agonist: LPS (TLR4) 0.1 ug/mL", "value": 0.632}]}, {"smiles": "CCC(NC(=O)C(C)NC)C(=O)N1CC(O)CC1Cc1c(-c2[nH]c3cc(F)ccc3c2CC2CC(O)CN2C(=O)C(CC)NC(=O)C(C)NC)[nH]c2cc(F)ccc12", "note": "(centres undefined)", "values": [{"measurement": "IRF Lucia reporter activity", "setting": "[1]; [4]", "value": 0.519}]}, {"smiles": "Cc1ccc(CN(CC(O)COc2cccc3[nH]ccc23)C(C)(C)C)cc1", "note": "(centres undefined) (library stock concentration (final ~1000-fold dilution): 10 mM)", "values": [{"measurement": "IRF Lucia reporter activity", "setting": "[3]; [5]", "value": 0.837}, {"measurement": "IRF Lucia reporter activity", "setting": "[3]; agonist: LPS (TLR4) 0.1 ug/mL", "value": 1.9}]}, {"smiles": "Cc1cc(C(C)Nc2ccccc2C(=O)O)c2nc(N3CCOCC3)cc(=O)n2c1", "note": "(centres undefined) (library stock concentration (final ~1000-fold dilution): 10 mM)", "values": [{"measurement": "IRF Lucia reporter activity", "setting": "[2]; [5]", "value": 1}, {"measurement": "IRF Lucia reporter activity", "setting": "[2]; agonist: LPS (TLR4) 0.1 ug/mL", "value": 1.04}]}]}
